For experiment [1] the following is noted: Ebola virus entry assay, green fluorescence channel.
For experiment [2] the following is noted: Ebola virus entry assay, blue channel fluorescence.
The conditions of experiment [3]: Ebola virus entry assay, green fluorescence channel. The source holds these as a separate data set.
The conditions of experiment [4]: Ebola virus entry assay, ratio channel readout.
For experiment [5] the following is noted: Ebola virus entry assay, ratio channel.
The conditions of experiment [6]: Ebola virus entry assay, green channel fluorescence.
The conditions of experiment [7]: Ebola virus entry assay, blue channel fluorescence. The source holds these as a separate data set.
For experiment [8] the following is noted: Ebola virus entry assay, reporter ratio channel.
The conditions of experiment [9]: Ebola virus entry assay, blue channel (ratio component).
For experiment [10] the following is noted: Ebola virus entry reporter assay, green channel fluorescence. (In general: Reporter assays use an easily measured gene product as a stand-in for the process of interest.)
For experiment [11] the following is noted: Ebola virus entry cell assay, ratio channel.
For experiment [12] the following is noted: Ebola virus entry assay, blue channel fluorescence. The source holds these as a separate data set.
The mark [13] stands for this setting: AC50: Channel type: primary unless noted, outcome: Channel type: primary unless noted.

For some assays here: Measured potencies and affinities stand elsewhere. Activity calls are given as the source filed them.

Usually AC50 stands for the concentration at which the activity in the assay is half-maximal.
For efficacy in this document: 0% is about no effect.

`CC1(C)S[C@@H]2[C@H](NC(=O)[C@H](N)c3ccccc3)C(=O)N2[C@H]1C(=O)O`: the efficacy in experiment [1] was -14% (inactive). Moreover, the outcome in experiment [2], in experiment [3], in experiment [4], in [5], in experiment [6] and in experiment [7] was inactive. Also, the result in experiment [8] (setting [13]), in [9], in [10] and in experiment [11] was inactive.

As to `CNS(=O)(=O)Cc1ccc2[nH]cc(CCN(C)C)c2c1`, the efficacy in experiment [1] is 17.1% (inactive). The compound was classed as inactive in experiment [2], in experiment [3], in experiment [4], in experiment [5], in experiment [6] and in experiment [7]. The outcome in experiment [8] (setting [13]), in [9], in [10] and in experiment [11] was inactive.

As for `C[C@]12CC[C@@H]3c4ccc(O)cc4C[C@@H](CCCCCCCCCS(=O)CCCC(F)(F)C(F)(F)F)[C@H]3[C@@H]1CC[C@@H]2O` (stereo partly specified), the efficacy in experiment [1] is 40.4% (inactive). Also, the result in experiment [2], in experiment [3], in experiment [4], in experiment [5], in [8] (Channel type: confirmation) and in [8] (Channel type: primary) was inactive. Besides, in [9], the outcome was inactive. In experiment [11], the AC50 was 2 µM (active).

Regarding `O=C1NC(c2ccccc2)(c2ccccc2)C(=O)N1COP(=O)(O)O`, the efficacy in experiment [1] is -16% (inactive). Further, the compound was classed as inactive in experiment [2], in [3], in [4], in experiment [5], in [6] and in [7]. Moreover, the outcome in experiment [8] (setting [13]), in experiment [9], in experiment [10] and in experiment [11] was inactive.

For `Cc1ccccc1N1C(=O)c2cc(S(N)(=O)=O)c(Cl)cc2NC1C` (stereo unspecified), in [1], the efficacy was 25.2% (inactive). For the same compound, the call in experiment [2], in experiment [3], in experiment [4], in experiment [5], in experiment [6] and in [7] was inactive. The result in experiment [8] (setting [13]), in [9] and in experiment [11] was inactive.

In the case of `CCOC(=O)[C@H](CCc1ccccc1)N[C@@H](C)C(=O)N1Cc2cc(OC)c(OC)cc2C[C@H]1C(=O)O`, the efficacy in [1] is 30.5% (inactive). The result in experiment [2], in experiment [3], in [4], in [5], in experiment [6] and in experiment [7] was inactive. Moreover, the result in experiment [8] (setting [13]), in experiment [9] and in experiment [11] was inactive.

Regarding `O=C(O)COCCN1CCN(C(c2ccccc2)c2ccc(Cl)cc2)CC1` (stereo unspecified), in experiment [1], the efficacy was -24.1% (inactive). The call in experiment [2], in [3], in experiment [4], in experiment [6], in experiment [7] and in [8] (setting [13]) was inactive. The outcome in [9], in experiment [10] and in [11] was inactive.

Take `CN(N=O)C(=O)N[C@@H]1[C@@H](O)[C@H](O)[C@@H](CO)O[C@@H]1O`: the efficacy in experiment [1] was -17.3% (inactive). Further, the compound was called inactive in experiment [2], in experiment [3], in experiment [4], in experiment [5], in experiment [6] and in experiment [7]. The result in experiment [8] (setting [13]), in [9], in [10] and in [11] was inactive.

Regarding `CC(C)C1CCC(C(=O)N[C@H](Cc2ccccc2)C(=O)O)CC1` (stereo partly specified), the efficacy in experiment [1] was -31.7% (inactive). The compound was classed as inactive in [2], in experiment [3], in experiment [4], in experiment [5], in experiment [6] and in experiment [7]. The result in [8] (setting [13]), in experiment [9] and in [11] was inactive.

Take `CCOC(=O)N1CCC(=C2c3ccc(Cl)cc3CCc3cccnc32)CC1`: the efficacy in experiment [1] was 62.3% (inactive). Further, the call in experiment [2], in [3], in [4] and in [11] was inactive. Further, the AC50 in experiment [5] and in experiment [8] (setting [13]) was 6.31 µM (active) throughout.

`Nc1nc2c(ncn2COCCO)c(=O)[nH]1`: the efficacy in [1] was -5.83% (inactive). Also, the compound was classed as inactive in experiment [2], in [3], in experiment [4], in [5], in experiment [6] and in [7]. The outcome in [8] (setting [13]), in experiment [9] and in experiment [11] was inactive.

With `CCN1CCN(C(=O)N[C@@H](C(=O)N[C@@H]2C(=O)N3C(C(=O)O)=C(CSc4nnnn4C)CS[C@H]23)c2ccc(O)cc2)C(=O)C1=O`, the efficacy in experiment [1] is -23.3% (inactive). For the same compound, the call in [2], in experiment [3], in experiment [4], in experiment [12], in experiment [6] and in experiment [7] was inactive. Besides, the outcome in experiment [8] (setting [13]), in [9] and in experiment [11] was inactive.

Turning to `CC(C)(C#N)c1cc(Cn2cncn2)cc(C(C)(C)C#N)c1`, in [1], the efficacy was 15% (inactive). In addition, the outcome in experiment [2], in experiment [3], in experiment [4], in experiment [5], in experiment [6] and in experiment [7] was inactive. In addition, the result in experiment [8] (setting [13]), in [9], in experiment [10] and in experiment [11] was inactive.

The values above are taken from PubChem BioAssay (NCATS).
